# Reference: PubChem BioAssay (Tox21)
# Unmarked numbers belong to inactive results. Records with an inconclusive call do not appear. A call without a number means that no potency is given here. Calls of active or inactive are those of the source. Unless noted, calls follow the shape of the dose curve; as a rule, active = well fitted curve in the direction sought with a large enough effect in the repeat runs; inconclusive = weak or mixed curves; inactive = no such curve, though single readings can be large; an effect the other way counts as inactive or inconclusive.
# Key:
# [1] = qHTS assay to identify small molecule antagonists of the TGF-beta/Smad signaling pathway - cell viability counter screen (AID 1346824); also: nearly all actives have a fitted effect of over 50% in size
# Outline: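 SBE-bla HEK 293T cells, incubated overnight, then compound plus 0.25 ng/mL TGF-beta1 (stock added) for 5 hr at 37 C. Viability was read in the same wells by CellTiter-Glo luminescence after 30 min at room temperature.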
# [2] = qHTS assay to identify small molecule agonists of the TGF-beta/Smad signaling pathway - cell viability counter screen (AID 1346829); also: top concentration of the series differs between compounds; nearly all actives have a fitted effect of over 45% in size
# Outline: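 HEK 293T SBE-bla line, 5 hr compound exposure at 37 C, multiplexed CellTiter-Glo viability read by luminescence.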
# [3] = qHTS assay to identify small molecule agonists of the TGF-beta/Smad signaling pathway (AID 1346859; active = well fitted activation curve with a large enough effect in the signal ratio in the repeat runs, not every such curve was filed as active; the % refers to the signal ratio; also: series mostly up to about 77 µM)
# Outline: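 Dual-wavelength fluorescence (460/530 nm emission) quantified beta-lactamase expression under the Smad binding element in HEK 293T cells following 5 hr compound treatment at 37 C.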
# [4] = target: Thyrotropin-releasing hormone receptor (Homo sapiens) (UniProt P34981); test: qHTS assay to identify small molecule antagonists of the thyrotropin-releasing hormone receptor (TRHR) signaling pathway (AID 1346877; active = well fitted inhibition curve with a large enough effect in the repeat runs, not every such curve was filed as active; also: series mostly up to about 51 µM)
# Sequence of Thyrotropin-releasing hormone receptor (Homo sapiens) (P34981 whole entry, looked up): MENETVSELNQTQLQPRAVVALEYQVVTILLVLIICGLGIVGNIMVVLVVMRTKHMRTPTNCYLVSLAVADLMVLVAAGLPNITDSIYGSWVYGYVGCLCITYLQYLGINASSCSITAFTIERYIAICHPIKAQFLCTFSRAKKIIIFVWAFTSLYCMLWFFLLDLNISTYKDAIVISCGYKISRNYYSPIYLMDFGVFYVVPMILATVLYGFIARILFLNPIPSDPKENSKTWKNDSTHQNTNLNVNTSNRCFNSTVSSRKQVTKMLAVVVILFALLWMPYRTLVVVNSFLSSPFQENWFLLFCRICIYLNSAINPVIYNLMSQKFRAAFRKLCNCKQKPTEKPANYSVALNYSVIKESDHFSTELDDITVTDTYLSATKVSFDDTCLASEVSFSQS
# Outline: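 Human TRHR in HEK293 cells; inhibition of the intracellular calcium rise triggered by 1 nM TRH was followed by fluorescence over 3 min. Compounds were run at 15 concentrations, three replicates each.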
# [5] = target: Thyrotropin-releasing hormone receptor (Homo sapiens) (UniProt P34981); test: qHTS assay to identify small molecule agonists of the thyrotropin-releasing hormone receptor (TRHR) signaling pathway (AID 1346891; calls by dose curve;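 also: HEK293 cells expressing TRHR with calcium dye readout; series mostly up to about 58 µM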)
# Outline: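 Kinetic fluorescence (3 min, 1 s intervals) reported intracellular calcium after compound transfer onto TRHR-Hek293 cells pre-loaded with dye for 2 h at 37 °C.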
# [6] = Human pregnane X receptor (PXR) small molecule agonists, qHTS cell viability counter screen (AID 1346977); also: nearly all actives have a fitted effect of over 50% in size
# Outline: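 HepG2 cells stably carrying the PXR-Luc reporter are cultured with 5% charcoal-stripped FBS and treated with compounds for 24hr. CellTiter-Fluor is added at 23hr and fluorescence is read after 1hr.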
# [7] = Caspase-3/7 induction in HepG2 cells by small molecules, qHTS assay (AID 1346978); also: nearly all actives have a fitted effect of over 15% in size
# Outline: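 Wild-type HepG2 cells, 2,000/well, settled 5 hr at 37 C and 5% CO2, then compound-treated for 17 hr; caspase-3/7 activity read by luminescent Caspase-Glo 3/7 after 30 min at room temperature.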
# [8] = Caspase-3/7 induction in CHO-K1 cells by small molecules, qHTS assay (AID 1346980); also: nearly all actives have a fitted effect of over 15% in size
# Outline: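 Wild-type CHO-K1 cells exposed to compounds for 17hr at 37 C, 5% CO2. Caspase-3/7 activity then measured by Caspase-Glo 3/7 luminescence after 30min at room temperature.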
# [9] = Caspase-3/7 induction in HepG2 cells by small molecules, qHTS cell viability counter screen (AID 1346981); also: series mostly up to about 92 µM; nearly all actives have a fitted effect of over 30% in size
# Outline: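 The parent HepG2 line is plated at 2,000 cells per well and rested 5 hr before compound pinning from DMSO stocks. Following a 16-hr treatment at 37 C, a fluorogenic live-cell substrate (CellTiter-Fluor) reports viability after 1 hr.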
# [10] = target: Nuclear receptor subfamily 1 group I member 2 (Homo sapiens) (UniProt O75469); test: Human pregnane X receptor (PXR) small molecule agonists, qHTS assay (AID 1346982); also: nearly all actives have a fitted effect of over 35% in size
# Sequence of Nuclear receptor subfamily 1 group I member 2 (Homo sapiens) (O75469 whole entry, looked up): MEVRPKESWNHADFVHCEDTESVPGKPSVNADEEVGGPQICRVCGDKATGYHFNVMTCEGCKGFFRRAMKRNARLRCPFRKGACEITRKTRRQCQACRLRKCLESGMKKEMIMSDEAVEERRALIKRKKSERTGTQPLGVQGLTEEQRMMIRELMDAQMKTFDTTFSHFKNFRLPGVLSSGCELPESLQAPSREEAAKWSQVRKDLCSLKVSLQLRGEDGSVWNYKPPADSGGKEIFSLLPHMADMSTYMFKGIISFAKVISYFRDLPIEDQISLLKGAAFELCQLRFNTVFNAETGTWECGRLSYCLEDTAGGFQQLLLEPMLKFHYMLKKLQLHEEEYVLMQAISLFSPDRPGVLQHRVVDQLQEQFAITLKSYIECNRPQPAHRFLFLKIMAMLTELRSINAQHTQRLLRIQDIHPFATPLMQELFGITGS
# Outline: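 After plating in 5% charcoal-stripped FBS and a 5 hr rest, PXR-Luc HepG2 cells received compounds in DMSO. Following 24 hr at 37 C, ONE-Glo was added and light output read.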
# [11] = target: Cytochrome P450 2D6 (Homo sapiens) (UniProt P10635); test: Cytochrome P450 Family 2 Subfamily D Member 6 (CYP2D6) small molecule antagonists: luciferase reporter qHTS assay (AID 1671196); also: series mostly up to about 120 µM; nearly all actives have a fitted effect of over 50% in size
# Sequence of Cytochrome P450 2D6 (Homo sapiens) (P10635 whole entry, looked up): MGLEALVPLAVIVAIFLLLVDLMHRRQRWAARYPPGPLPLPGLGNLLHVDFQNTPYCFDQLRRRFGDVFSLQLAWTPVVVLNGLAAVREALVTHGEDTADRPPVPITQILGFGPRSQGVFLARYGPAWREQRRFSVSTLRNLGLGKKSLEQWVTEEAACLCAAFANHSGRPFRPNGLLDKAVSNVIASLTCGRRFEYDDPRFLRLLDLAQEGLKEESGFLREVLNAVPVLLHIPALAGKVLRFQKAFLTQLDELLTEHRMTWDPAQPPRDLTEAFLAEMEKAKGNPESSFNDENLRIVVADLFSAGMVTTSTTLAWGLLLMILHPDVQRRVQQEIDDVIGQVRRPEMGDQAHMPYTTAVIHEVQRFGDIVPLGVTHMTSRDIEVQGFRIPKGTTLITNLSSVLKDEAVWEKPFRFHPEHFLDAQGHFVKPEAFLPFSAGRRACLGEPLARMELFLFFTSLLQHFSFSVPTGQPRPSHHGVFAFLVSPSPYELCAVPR
# Outline: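 Quantitative HTS of Tox21 chemicals against CYP2D6 using a luminescent proluciferin substrate. After NADPH addition, 1 h room-temperature reaction; luminescence recorded 20 min post detection reagent.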
# [12] = target: Cytochrome P450 2C19 (Homo sapiens) (UniProt P33261); test: Cytochrome P450 Family 2 Subfamily C Member 19 (CYP2C19) small molecule antagonists: luciferase reporter qHTS assay (AID 1671197); also: nearly all actives have a fitted effect of over 65% in size; also: potency is read from the fitted curve at half-maximal effect
# Sequence of Cytochrome P450 2C19 (Homo sapiens) (P33261 whole entry, looked up): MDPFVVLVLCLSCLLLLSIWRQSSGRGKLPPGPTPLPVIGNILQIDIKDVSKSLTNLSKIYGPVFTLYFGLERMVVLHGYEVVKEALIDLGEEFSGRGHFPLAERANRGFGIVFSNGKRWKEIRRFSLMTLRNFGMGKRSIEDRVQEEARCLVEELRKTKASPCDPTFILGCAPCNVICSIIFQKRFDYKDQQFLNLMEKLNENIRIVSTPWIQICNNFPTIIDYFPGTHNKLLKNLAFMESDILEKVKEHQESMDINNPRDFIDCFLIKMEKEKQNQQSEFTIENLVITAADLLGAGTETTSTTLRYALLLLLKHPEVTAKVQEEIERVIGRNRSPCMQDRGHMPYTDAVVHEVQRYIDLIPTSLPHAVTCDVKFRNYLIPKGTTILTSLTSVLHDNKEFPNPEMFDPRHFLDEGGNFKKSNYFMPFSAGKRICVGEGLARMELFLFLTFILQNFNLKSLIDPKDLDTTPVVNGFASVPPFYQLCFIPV
# Outline: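 First, compounds are pinned into enzyme-substrate mix and held 10 min at room temperature. Second, NADPH regeneration solution is added and plates incubate 1 h at 37C. Third, detection reagent is added and luminescence read after 20 min.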
# [13] = target: Voltage-gated inwardly rectifying potassium channel KCNH2 (Homo sapiens) (UniProt Q12809); test: Human Ether-a-go-go-Related Gene (hERG) channel small molecule antagonists: fluorescence cell-based qHTS assay (AID 1671200);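 also: hERG-expressing U2OS cells given a thallium stimulus after FluxOR II dye loading; series mostly up to about 77 µM; nearly all actives have a fitted effect of over 50% in size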
# Sequence of Voltage-gated inwardly rectifying potassium channel KCNH2 (Homo sapiens) (Q12809 whole entry, looked up): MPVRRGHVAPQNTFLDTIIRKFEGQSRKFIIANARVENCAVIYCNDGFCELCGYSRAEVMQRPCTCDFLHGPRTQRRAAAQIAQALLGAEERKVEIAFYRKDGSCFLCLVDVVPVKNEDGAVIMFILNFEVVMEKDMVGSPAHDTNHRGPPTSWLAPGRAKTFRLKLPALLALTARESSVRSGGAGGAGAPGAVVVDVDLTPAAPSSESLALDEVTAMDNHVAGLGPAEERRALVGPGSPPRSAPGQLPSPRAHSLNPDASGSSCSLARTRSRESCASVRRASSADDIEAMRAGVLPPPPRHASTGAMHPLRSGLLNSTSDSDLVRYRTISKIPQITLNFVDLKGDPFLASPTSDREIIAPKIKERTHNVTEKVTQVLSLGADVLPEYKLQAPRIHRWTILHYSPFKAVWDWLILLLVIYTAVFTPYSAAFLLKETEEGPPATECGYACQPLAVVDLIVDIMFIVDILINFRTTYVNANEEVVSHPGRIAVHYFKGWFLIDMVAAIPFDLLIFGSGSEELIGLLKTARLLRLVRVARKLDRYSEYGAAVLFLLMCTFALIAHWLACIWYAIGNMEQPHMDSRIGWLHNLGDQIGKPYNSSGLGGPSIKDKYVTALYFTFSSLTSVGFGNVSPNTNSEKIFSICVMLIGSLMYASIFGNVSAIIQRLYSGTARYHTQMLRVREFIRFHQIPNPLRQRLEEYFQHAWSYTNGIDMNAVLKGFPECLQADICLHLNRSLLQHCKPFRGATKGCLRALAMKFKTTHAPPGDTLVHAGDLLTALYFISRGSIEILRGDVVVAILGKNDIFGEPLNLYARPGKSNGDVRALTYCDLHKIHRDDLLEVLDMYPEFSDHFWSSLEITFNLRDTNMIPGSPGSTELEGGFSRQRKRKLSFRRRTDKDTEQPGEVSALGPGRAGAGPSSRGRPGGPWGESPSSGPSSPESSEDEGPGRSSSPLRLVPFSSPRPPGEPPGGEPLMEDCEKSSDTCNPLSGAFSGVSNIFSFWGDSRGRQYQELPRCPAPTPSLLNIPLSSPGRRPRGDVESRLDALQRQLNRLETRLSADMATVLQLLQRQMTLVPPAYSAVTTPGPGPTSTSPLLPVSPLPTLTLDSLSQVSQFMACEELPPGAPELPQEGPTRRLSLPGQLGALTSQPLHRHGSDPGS
# Outline: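 First, 1000 cells per well are seeded and cultured overnight at 37 C. Next, FluxOR II dye is loaded for 1 h at room temperature, protected from light. After 10 more minutes, stimulus is added and fluorescence is read.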
# [14] = target: Cytochrome P450 3A4 (Homo sapiens) (UniProt P08684); test: Cytochrome P450 Family 3 Subfamily A Member 4 (CYP3A4) small molecule antagonists: luciferase reporter qHTS assay (AID 1671201); also: nearly all actives have a fitted effect of over 50% in size; also: potency is read from the fitted curve at half-maximal effect
# Sequence of Cytochrome P450 3A4 (Homo sapiens) (P08684 whole entry, looked up): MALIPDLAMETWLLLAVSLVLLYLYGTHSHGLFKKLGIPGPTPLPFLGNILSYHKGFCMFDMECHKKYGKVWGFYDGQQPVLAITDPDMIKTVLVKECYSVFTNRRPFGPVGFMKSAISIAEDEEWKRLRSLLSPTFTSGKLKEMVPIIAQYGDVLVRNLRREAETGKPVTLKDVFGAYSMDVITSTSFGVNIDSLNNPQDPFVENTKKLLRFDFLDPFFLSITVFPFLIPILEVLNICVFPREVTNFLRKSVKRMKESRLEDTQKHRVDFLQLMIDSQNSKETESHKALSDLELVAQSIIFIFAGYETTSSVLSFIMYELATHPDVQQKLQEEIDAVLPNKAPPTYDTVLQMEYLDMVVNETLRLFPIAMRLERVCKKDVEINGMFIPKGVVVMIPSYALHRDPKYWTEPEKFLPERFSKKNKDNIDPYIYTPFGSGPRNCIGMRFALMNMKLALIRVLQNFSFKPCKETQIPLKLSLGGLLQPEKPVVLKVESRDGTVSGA
# Outline: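 Enzyme and proluciferin substrate are mixed with test chemicals for 10 min, then NADPH regeneration system drives turnover for 1 h at room temperature. A detection reagent halts the reaction; luminescence after 20 min gives relative activity.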
# [15] = target: Cytochrome P450 2C9 (Homo sapiens) (UniProt P11712); test: Cytochrome P450 Family 2 Subfamily C Member 9 (CYP2C9) small molecule antagonists: luciferase reporter qHTS assay (AID 1671198); also: nearly all actives have a fitted effect of over 50% in size; also: potency is read from the fitted curve at half-maximal effect
# Sequence of Cytochrome P450 2C9 (Homo sapiens) (P11712 whole entry, looked up): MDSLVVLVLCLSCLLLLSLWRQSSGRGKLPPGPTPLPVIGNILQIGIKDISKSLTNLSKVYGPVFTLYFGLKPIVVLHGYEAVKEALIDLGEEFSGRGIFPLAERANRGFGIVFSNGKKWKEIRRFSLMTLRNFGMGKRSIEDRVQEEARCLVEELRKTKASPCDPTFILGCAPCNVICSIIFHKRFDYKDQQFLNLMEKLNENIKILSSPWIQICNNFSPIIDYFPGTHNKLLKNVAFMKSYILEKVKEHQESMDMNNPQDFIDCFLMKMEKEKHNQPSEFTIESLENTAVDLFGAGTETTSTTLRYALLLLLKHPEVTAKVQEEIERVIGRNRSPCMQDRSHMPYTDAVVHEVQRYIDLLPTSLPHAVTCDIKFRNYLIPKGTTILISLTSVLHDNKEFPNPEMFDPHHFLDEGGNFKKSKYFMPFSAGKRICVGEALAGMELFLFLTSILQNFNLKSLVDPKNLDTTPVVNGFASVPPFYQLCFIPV
# Outline: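 P450-Glo proluciferin substrate with CYP2C9 enzyme; 10 min RT preincubation, then NADPH regeneration 1 h at 37C; luciferin detection reagent 20 min RT, luminescence in relative luminescence units.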
# [16] = Caspase-3/7 induction in CHO-K1 cells by small molecules, qHTS cell viability counter screen (AID 1346979); also: nearly all actives have a fitted effect of over 35% in size
# Outline: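 Seeding: 1,500 CHO-K1 cells/well. Rest: 5hr, 37C. Treatment: compounds in DMSO, 16hr. Read: CellTiter-Fluor, 1hr, fluorescence.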
# [17] = target: Cytochrome P450 1A2 (Homo sapiens) (UniProt P05177); test: Cytochrome P450 Family 1 Subfamily A Member 2 (CYP1A2) small molecule antagonists: luciferase reporter qHTS assay (AID 1671199); also: nearly all actives have a fitted effect of over 50% in size; also: potency is read from the fitted curve at half-maximal effect
# Sequence of Cytochrome P450 1A2 (Homo sapiens) (P05177 whole entry, looked up): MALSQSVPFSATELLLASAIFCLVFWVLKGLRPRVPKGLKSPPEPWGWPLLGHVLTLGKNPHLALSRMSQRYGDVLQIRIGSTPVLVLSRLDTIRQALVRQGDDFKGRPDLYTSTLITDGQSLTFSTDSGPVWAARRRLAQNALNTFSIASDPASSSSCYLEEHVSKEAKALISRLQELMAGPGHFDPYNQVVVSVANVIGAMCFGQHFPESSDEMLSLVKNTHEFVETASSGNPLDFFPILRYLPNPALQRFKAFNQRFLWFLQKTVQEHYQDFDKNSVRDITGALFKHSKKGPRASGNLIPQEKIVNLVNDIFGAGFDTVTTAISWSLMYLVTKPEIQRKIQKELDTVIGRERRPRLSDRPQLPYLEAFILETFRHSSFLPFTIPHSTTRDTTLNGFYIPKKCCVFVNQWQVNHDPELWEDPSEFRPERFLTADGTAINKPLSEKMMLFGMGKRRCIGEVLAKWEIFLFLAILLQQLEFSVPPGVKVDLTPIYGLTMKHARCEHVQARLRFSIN
# Outline: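 Quantitative high-throughput format using the P450-Glo CYP1A2 system. Reaction initiated by NADPH regeneration solution, 1 h at room temperature, then stopped with detection reagent; luminescence measured 20 min later.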
# [18] = target: Nuclear receptor subfamily 1 group I member 2 (Rattus norvegicus) (UniProt Q9R1A7); test: Rat pregnane X receptor (rPXR) activation by small molecules, qHTS assay (AID 1346983); conditions: rPXR luciferase reporter cells, One-Glo luminescence, 24 h; max activation: stronger effect = higher value; also: nearly all actives have a fitted effect of over 20% in size
# Sequence of Nuclear receptor subfamily 1 group I member 2 (Rattus norvegicus) (Q9R1A7 whole entry, looked up): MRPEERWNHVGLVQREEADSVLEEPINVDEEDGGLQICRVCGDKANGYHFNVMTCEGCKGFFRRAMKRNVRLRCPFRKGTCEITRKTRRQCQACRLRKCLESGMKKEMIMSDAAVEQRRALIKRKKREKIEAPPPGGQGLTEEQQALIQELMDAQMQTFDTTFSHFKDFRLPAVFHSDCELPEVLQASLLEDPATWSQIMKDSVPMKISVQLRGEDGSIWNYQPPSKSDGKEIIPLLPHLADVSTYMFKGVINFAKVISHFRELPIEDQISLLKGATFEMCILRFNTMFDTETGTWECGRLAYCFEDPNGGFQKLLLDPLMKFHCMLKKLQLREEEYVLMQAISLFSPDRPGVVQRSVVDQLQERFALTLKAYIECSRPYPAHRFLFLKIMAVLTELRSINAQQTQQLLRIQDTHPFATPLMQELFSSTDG
# Outline: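 Cell-based rPXR activation assay: rPXR cells, 2,000 per well, rested 5hr at 37 C, then exposed to compounds in DMSO for 24 hr at 37 C. Luciferase activity read by One-Glo luminescence after 30 min at room temperature.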
# [19] = target: Nuclear receptor subfamily 1 group I member 2 (Homo sapiens) (UniProt O75469); test: CYP3A4 induction through human pregnane X receptor (PXR) by small molecules, qHTS assay (AID 1346984); also: nearly all actives have a fitted effect of over 40% in size
# Outline: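 Human PXR activation is tracked via CYP3A4 promoter-luciferase in DPX-2 (HepG2) cells. Compounds treat cells for 24hr at 37C, and luminescence is read after One-Glo.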
SMILES,outcome [1],outcome [2],outcome [3],outcome [4],outcome [5],Potency [6],outcome [7],outcome [8],Potency [9],Potency [10],Potency [11],Potency [12],Potency [13],Potency [14],Potency [15],Potency [16],Potency [17],max activation [18],outcome [19]
C/C=C(\C)C(=O)OCC/C=C\CC,inactive,inactive,inactive,inactive,inactive,inactive,inactive,inactive,inactive,inactive,inactive,inactive,inactive,inactive,–,–,–,–,–
CCC(CO)CO,inactive,inactive,inactive,inactive,inactive,inactive,–,inactive,–,inactive,–,inactive,inactive,inactive,inactive,–,–,–,–
CC(=O)OC(C)c1ccccc1 (stereo not given),inactive,inactive,inactive,inactive,inactive,inactive,inactive,inactive,inactive,–,inactive,–,inactive,inactive,inactive,–,–,–,–
CC(CC(=O)O)CC(C)(C)C (stereo not given),inactive,inactive,inactive,inactive,–,inactive,inactive,inactive,inactive,inactive,–,inactive,inactive,inactive,inactive,inactive,inactive,–,–
C=CCOCC(CO)(COCC=C)COCC=C,inactive,inactive,inactive,inactive,inactive,inactive,inactive,inactive,–,–,inactive,0.717 µM (active),inactive,10.1 µM (active),–,inactive,25.5 µM (active),–,–
CCC(O)C(C)(C)C (stereo not given),inactive,inactive,inactive,inactive,–,inactive,inactive,inactive,inactive,inactive,inactive,inactive,inactive,inactive,inactive,–,–,–,–
C1CCN2C[C@@H]3C[C@@H](CN4CCCC[C@@H]34)[C@H]2C1,inactive,inactive,inactive,inactive,inactive,inactive,inactive,inactive,inactive,–,–,–,inactive,–,–,–,–,–,–
CC(Cl)COP(=O)(OCC(C)Cl)OCC(C)Cl (stereo not given),inactive,inactive,inactive,inactive,–,inactive,inactive,inactive,inactive,–,–,19.9 µM (active),inactive,inactive,–,inactive,22.3 µM (active),–,–
C=CCOCC(O)CCl (stereo not given),inactive,inactive,inactive,inactive,inactive,inactive,–,inactive,–,inactive,–,–,inactive,inactive,–,inactive,–,–,–
Cc1ccc(S(=O)(=O)NC(=O)NC2CCCCCCC2)cc1,inactive,inactive,inactive,inactive,inactive,inactive,inactive,inactive,–,inactive,inactive,–,inactive,inactive,11 µM (active),–,inactive,-1.92%,inactive
NS(=O)(=O)c1ccccc1OC(F)(F)F,inactive,inactive,inactive,inactive,inactive,inactive,–,inactive,–,inactive,inactive,–,inactive,inactive,inactive,inactive,–,–,–
O=S(=O)(O)SSS(=O)(=O)O,inactive,inactive,inactive,inactive,inactive,inactive,inactive,inactive,inactive,–,–,35.6 µM (active),inactive,inactive,71 µM (active),–,–,–,–
CCC(C)N (stereo not given),inactive,inactive,inactive,inactive,–,inactive,inactive,inactive,inactive,inactive,inactive,inactive,inactive,inactive,inactive,–,–,–,–
CC(C)C(=O)c1ccccc1,inactive,inactive,inactive,inactive,–,inactive,inactive,inactive,inactive,inactive,inactive,inactive,inactive,inactive,inactive,inactive,–,–,–
C=CCOC(=O)c1ccc(C(=O)OCC=C)c(C(=O)OCC=C)c1,inactive,inactive,inactive,inactive,–,inactive,inactive,inactive,inactive,inactive,–,0.159 µM (active),inactive,1.78 µM (active),0.399 µM (active),inactive,6.33 µM (active),–,–
SCCSCCS,inactive,inactive,inactive,inactive,inactive,inactive,inactive,inactive,–,–,inactive,inactive,inactive,inactive,–,inactive,inactive,–,–
CCN(CCO)c1cccc(C)c1,inactive,inactive,inactive,inactive,inactive,inactive,–,inactive,inactive,inactive,inactive,35.6 µM (active),inactive,–,–,inactive,28.3 µM (active),–,–
